# Measured values: PubChem BioAssay (EPA / NIEHS)
# Values joined by “and” are separate entries in the source; they are usually repeats but may differ in a detail not shown here. Identical values can stand only once. Results filed as inconclusive are left out. Active and inactive are the calls of the source. Rule for the calls: active = hit-call score of the fitted dose curve at least 0.9, where 1 is the maximum; inconclusive = response in the unintended direction; inactive = score below 0.9.
# Target: Cellular tumor antigen p53 (Homo sapiens) (UniProt P04637)
# Experiment: TOX21_p53_BLA_p3_ratio: Tox21 HCT-116 p53 Agonism Beta-lactamase Assay, Ratio, Phase 3 (AID 2283596)
# Excerpt: TOX21_p53_BLA_p3 is a cell-based, single-readout assay that uses HCT116, a human intestinal cell line, […] in a 1536-well plate.TOX21_p53_BLA_p3_ratio is an assay readout measuring reporter gene via receptor activity and designed using inducible reporter (beta lactamase induction) detected with GAL4 b-lactamase reporter gene. The signal is derived from the ratio of cleaved (ch2) to uncleaved (ch1) reporter gene substrate used as the measure of target activity.Data from the assay component TOX21_p53_BLA_p3_ratio was analyzed into 1 assay endpoint. This assay endpoint, TOX21_p53_BLA_p3_ratio, was analyzed in the positive analysis fitting direction relative to DMSO as the negative control and baseline of activity. Using a type of inducible reporter, gain-of-signal activity can be used to understand changes in the reporter gene as they relate to the gene TP53. Furthermore, this assay endpoint can be referred to as a primary readout, because this assay has produced multiple assay endpoints where this ratio serves a reporter gene function to understand target activity. To generalize the intended target to other relatable targets, this assay endpoint is annotated to the DNA binding intended target family, where the subfamily is tumor suppressor.
# Thawing Method: Place 14 mL of pre-warmed thaw medium into a 15 mL of conical tub. Remove the vial of cells to be thawed from liquid nitrogen and thaw rapidly by placing at 37C in a water bath with gentle agitation for 1-2 minutes. Decontaminate the vial by wiping with 70% ethanol before opening in a biological safety cabinet. Transfer the vial contents drop-wise into 14 mL of thaw medium in a sterile 15-mL conical tub. Centrifuge cells at 900 rpm for 4 minutes and resuspend in thaw medium. Transfer contents to the T75 tissue culture flask containing Thaw Medium and place flask in a humidified 37C/5% CO2 incubator. Switch to growth medium at first passage.Propagation Method: Aspirate medium, rinse once in DPBS, add 0.25% Trypsin/EDTA and swirl to coat the cell evenly. Add an equal volume of Growth Medium to inactivate Trypsin after 2-3 minutes incubation at 37C. Centrifuge cells at 900 rpm for 4 minutes and resuspend in growth medium. Cell should be passage or fed at least twice a week.Assay Protocol: Harvest cells from culture in growth medium and resuspend in assay medium. 2.2 Dispense 4000 cells/5 uL/well into 1536-well black/clear bottom plates using a Multidrop dispenser. After the cells were incubated at 37C for 5 hours, 23 nL of compounds dissolved in DMSO were transferred to the assay plate by a PinTool resulting in a 217-fold dilution. Incubate the plates for 16 hours at 37C, 5% CO2. Add 1 uL of 6X LiveBLAzer FRET B/G (CCF4-AM) Substrate Mixture to each well using a BioRAPTR dispenser and incubate the plates at room temperature for 2 hours. Measure fluorescence intensity at 460 and 530 nm emission and 405 nm excitation by an Envision detector. Data is expressed as the ratio of 460nm/530nm emissions. Add 4 uL of Cell-titer Glo to each well using BioRAPTR and incubate the plates at room temperature for 2 hours. Measure fluorescence intensity by a VewLux plate reader.
# Chain of Cellular tumor antigen p53 (Homo sapiens) (P04637 whole entry, looked up): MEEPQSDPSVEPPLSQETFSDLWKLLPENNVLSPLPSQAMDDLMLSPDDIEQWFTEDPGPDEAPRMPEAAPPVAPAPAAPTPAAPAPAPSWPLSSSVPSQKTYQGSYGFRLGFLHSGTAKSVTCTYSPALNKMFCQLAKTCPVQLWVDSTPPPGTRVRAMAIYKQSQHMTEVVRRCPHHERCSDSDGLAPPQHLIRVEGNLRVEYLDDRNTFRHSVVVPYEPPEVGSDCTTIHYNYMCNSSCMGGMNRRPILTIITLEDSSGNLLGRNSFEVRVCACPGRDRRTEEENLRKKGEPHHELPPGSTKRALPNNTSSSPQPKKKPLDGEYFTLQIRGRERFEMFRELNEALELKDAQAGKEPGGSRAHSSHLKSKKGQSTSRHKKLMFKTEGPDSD
Compound,outcome,AC50
O=C(O)c1c(Cl)cccc1Cl,inactive,–
H-RKDVY-OH,inactive,–
C[C@H](CCCC(C)(C)O)[C@H]1CC[C@H]2[C@@H]3CC=C4C[C@@H](O)CC[C@]4(C)[C@H]3CC[C@]12C,inactive,–
COC(=O)C1=C(C)NC(C)=C(C(=O)OCCN2CCN(C(c3ccccc3)c3ccccc3)CC2)C1c1cccc([N+](=O)[O-])c1 (stereo not given),inactive,–
COC(=O)[C@H]1[C@H]2C[C@H]3c4[nH]c5ccccc5c4CCN3C[C@H]2CC[C@@H]1O,inactive,–
C[N+](C)(C)CC(O)CC(=O)[O-] (stereo not given),inactive,–
CCOC(=O)n1ccn(C)c1=S,inactive,–
OCC(CBr)(CBr)CBr,inactive,–
CC(C)(C)c1ccc(C(O)CCCN2CCC(C(O)(c3ccccc3)c3ccccc3)CC2)cc1 (stereo not given),–,43.3 µM (active) and 39.2 µM (active)
Cc1cccc2cccnc12,inactive,–
O=C(NCCO[N+](=O)[O-])c1cccnc1,inactive,–
CCCCCN(CCCCC)C(=O)C(CCC(=O)O)NC(=O)c1ccc(Cl)c(Cl)c1 (stereo not given),inactive,–
CC1CC(OC(=O)C(O)c2ccccc2)CC(C)(C)C1 (stereo not given),inactive,–
O=c1[nH]c(=O)n([C@H]2C[C@H](O)[C@@H](CO)O2)cc1F,–,1.45 µM (active)
CC[C@@H](C)[C@H](N)C(=O)O,inactive,–
C/C=C/c1ccc(OCC)c(O)c1,inactive,–
OCCCC1CCCCC1,inactive,–
Cc1ccsc1/C=C/C1=NCCCN1C,inactive,–
OCC(CO)N[C@H]1C[C@](O)(CO)[C@@H](O)[C@H](O)[C@H]1O,inactive,–
O=C(O)CONC(=O)c1ccccc1,inactive,–

Compound,outcome,AC50
C=CN1CCCCCC1=O,inactive,–
CC(=O)Oc1ccc([N+](=O)[O-])cc1CCl,–,73.1 µM (active)
COc1cc2c(cc1N)oc1ccccc12,inactive,–
O=C(CO)[C@@H](O)[C@H](O)[C@H](O)CO,inactive,–
CC(NN)c1ccccc1 (stereo not given),inactive,–
CC(C)(C(=O)c1cccnc1)c1cccnc1,inactive,–
Cc1cc(O)c(C(C)C)cc1Cl,inactive,–
CCN(CC)C(=O)Nc1ccc(OCC(O)CNC(C)(C)C)c(C(C)=O)c1 (stereo not given),inactive,–
CCOC(=O)[C@@H](N)CS,inactive,–
CC(=O)N/N=C/c1ccc([N+](=O)[O-])o1,inactive,–
O=C(N/N=C/c1ccccc1O)c1ccncc1,inactive,–
CCCC1C(=O)N2C(N(C)C)=Nc3ccc(C)cc3N2C1=O (stereo not given),inactive,–
N=C(N)c1ccc2cc(OC(=O)c3ccc(N=C(N)N)cc3)ccc2c1,inactive,–
CC(=O)OC[C@H]1O[C@@H](n2ncc(=O)[nH]c2=O)[C@H](OC(C)=O)[C@@H]1OC(C)=O,–,3.15 µM (active)
Nc1ccc(S(=O)(=O)NCc2ccccc2)cc1,inactive,–
CCCCCC[C@@H](CCC)C(=O)O,inactive,–
Cc1cccc(C)c1OCC(=O)N[C@@H](Cc1ccccc1)[C@@H](O)C[C@H](Cc1ccccc1)NC(=O)[C@H](C(C)C)N1CCCNC1=O,inactive,–
NCCCNCCCCNC(=O)C(O)NC(=O)CCCCCCN=C(N)N (stereo not given),inactive,–
CCC(C)=NO,inactive,–
CCCC1([C@H](O)C/C=C/[C@H]2[C@H](O)CC(=O)[C@@H]2CCCCCCC(=O)OC)CCC1,inactive,–
